The target of test [1] is Serine/threonine-protein kinase 26 (Homo sapiens) (UniProt Q9P289). The settings on record: at 1 µM.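 Further: mean inhibition of MST4 kinase activity, reported from the GSK PKIS inhibitor-set screening panel.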
In test [2] the target is Serine/threonine-protein kinase PAK 1 (Homo sapiens) (UniProt Q13153). The settings on record: at 0.1 µM.
Test [3] has the same target. The settings on record: at 1 µM.
The target in test [4] is Serine/threonine-protein kinase PAK 2 (Homo sapiens) (UniProt Q13177). The following applies: at 0.1 µM.
Serine/threonine-protein kinase PAK 2 (Homo sapiens), sequence (Q13177 whole entry): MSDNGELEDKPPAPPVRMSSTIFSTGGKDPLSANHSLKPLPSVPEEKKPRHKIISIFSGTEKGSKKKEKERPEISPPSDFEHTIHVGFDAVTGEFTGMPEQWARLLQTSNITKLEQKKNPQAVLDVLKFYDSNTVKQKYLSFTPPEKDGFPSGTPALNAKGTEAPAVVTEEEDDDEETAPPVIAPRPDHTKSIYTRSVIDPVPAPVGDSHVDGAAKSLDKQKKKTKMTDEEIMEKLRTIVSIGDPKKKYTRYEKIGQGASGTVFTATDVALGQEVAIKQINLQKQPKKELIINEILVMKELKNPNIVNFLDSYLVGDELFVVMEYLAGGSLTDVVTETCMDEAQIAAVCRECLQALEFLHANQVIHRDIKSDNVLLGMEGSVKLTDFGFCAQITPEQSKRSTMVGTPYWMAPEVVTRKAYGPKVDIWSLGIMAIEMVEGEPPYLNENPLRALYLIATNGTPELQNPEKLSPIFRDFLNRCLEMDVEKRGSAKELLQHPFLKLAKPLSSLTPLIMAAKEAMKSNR
The target is the same in test [5]. The settings on record: at 1 µM.
The target of test [6] is Serine/threonine-protein kinase PAK 3 (Homo sapiens) (UniProt O75914). The following applies: at 0.1 µM.
Serine/threonine-protein kinase PAK 3 (Homo sapiens), sequence (O75914 whole entry, looked up): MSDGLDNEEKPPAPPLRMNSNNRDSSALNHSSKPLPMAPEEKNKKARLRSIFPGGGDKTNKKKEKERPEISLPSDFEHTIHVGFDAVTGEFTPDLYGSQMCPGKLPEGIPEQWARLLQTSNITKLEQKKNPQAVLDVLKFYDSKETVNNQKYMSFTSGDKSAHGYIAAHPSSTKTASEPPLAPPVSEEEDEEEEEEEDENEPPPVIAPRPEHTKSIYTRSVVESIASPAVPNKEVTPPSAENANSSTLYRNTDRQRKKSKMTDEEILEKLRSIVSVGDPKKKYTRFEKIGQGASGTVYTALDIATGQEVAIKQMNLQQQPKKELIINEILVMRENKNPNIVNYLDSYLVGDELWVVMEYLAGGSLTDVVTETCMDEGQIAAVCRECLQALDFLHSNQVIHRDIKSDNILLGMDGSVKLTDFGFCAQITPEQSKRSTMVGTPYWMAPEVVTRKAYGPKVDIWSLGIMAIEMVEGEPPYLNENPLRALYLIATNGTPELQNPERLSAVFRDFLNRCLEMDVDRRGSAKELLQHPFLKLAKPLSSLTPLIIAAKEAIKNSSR
The target is the same in test [7]. The following applies: at 1 µM.
In test [8] the target is Serine/threonine-protein kinase PAK 5 (Homo sapiens) (UniProt Q9P286). The settings on record: at 0.1 µM.
Serine/threonine-protein kinase PAK 5 (Homo sapiens), sequence (Q9P286 whole entry, looked up): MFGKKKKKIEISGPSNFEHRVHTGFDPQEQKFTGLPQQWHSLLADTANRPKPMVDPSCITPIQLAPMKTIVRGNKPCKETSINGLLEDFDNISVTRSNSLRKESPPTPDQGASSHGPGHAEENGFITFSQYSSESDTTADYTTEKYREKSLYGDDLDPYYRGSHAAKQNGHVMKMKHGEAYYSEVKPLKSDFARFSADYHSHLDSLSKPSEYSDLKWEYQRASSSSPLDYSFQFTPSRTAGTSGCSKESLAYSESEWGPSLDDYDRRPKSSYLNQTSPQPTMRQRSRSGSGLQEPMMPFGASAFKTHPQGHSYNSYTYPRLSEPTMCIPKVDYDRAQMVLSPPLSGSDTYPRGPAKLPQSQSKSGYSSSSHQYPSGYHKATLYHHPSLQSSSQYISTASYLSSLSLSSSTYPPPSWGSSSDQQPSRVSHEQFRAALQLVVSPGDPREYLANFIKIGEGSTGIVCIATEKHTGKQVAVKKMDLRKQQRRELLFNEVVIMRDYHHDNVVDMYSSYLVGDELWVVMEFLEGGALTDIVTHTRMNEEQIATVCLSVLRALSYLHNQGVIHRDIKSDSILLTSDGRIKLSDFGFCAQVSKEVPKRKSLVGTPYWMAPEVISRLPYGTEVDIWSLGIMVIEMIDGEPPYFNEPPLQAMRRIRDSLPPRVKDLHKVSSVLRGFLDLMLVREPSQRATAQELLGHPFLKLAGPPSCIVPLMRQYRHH
Test [9] shares this target. The settings on record: at 1 µM.
Test [10] concerns the target Serine/threonine-protein kinase PAK 6 (Homo sapiens) (UniProt Q9NQU5). The settings on record: at 0.1 µM.
The target is the same in test [11]. The following applies: at 1 µM.
In test [12] the test system is Tyrosine-protein kinase ABL1 (Homo sapiens), P00519 [E255K]. The settings on record: at 0.1 µM.
The test system is the same in test [13]. The following applies: at 1 µM.
For test [14], the system named is Tyrosine-protein kinase ABL1 (Homo sapiens), P00519 [H396P]. The following applies: at 0.1 µM.
Test [15] shares this test system. The settings on record: at 1 µM.
For test [16], the system named is Tyrosine-protein kinase ABL1 (Homo sapiens), P00519 [M351T]. The following applies: at 0.1 µM.
Test [17] shares this test system. The settings on record: at 1 µM.
The test system of test [18] is Tyrosine-protein kinase ABL1 (Homo sapiens), P00519 [Q252H]. The following applies: at 0.1 µM.
Test [19] has the same test system. The settings on record: at 1 µM.
The test system of test [20] is Tyrosine-protein kinase ABL1 (Homo sapiens), P00519 [T315I]. The settings on record: at 0.1 µM.

Serine/threonine-protein kinase 26 (Homo sapiens), sequence (Q9P289 2-416 limits assumed): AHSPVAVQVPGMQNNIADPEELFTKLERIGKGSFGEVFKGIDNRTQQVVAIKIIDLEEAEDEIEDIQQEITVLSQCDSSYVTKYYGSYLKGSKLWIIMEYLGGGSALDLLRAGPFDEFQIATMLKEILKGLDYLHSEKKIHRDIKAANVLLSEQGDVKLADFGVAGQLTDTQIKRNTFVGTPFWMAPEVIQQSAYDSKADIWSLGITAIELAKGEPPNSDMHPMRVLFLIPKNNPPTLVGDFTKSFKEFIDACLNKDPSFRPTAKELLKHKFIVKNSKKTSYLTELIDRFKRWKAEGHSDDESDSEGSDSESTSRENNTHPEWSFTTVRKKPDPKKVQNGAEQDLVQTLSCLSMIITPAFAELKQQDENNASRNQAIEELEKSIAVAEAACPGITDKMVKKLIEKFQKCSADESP
Serine/threonine-protein kinase PAK 1 (Homo sapiens), sequence (Q13153 whole entry): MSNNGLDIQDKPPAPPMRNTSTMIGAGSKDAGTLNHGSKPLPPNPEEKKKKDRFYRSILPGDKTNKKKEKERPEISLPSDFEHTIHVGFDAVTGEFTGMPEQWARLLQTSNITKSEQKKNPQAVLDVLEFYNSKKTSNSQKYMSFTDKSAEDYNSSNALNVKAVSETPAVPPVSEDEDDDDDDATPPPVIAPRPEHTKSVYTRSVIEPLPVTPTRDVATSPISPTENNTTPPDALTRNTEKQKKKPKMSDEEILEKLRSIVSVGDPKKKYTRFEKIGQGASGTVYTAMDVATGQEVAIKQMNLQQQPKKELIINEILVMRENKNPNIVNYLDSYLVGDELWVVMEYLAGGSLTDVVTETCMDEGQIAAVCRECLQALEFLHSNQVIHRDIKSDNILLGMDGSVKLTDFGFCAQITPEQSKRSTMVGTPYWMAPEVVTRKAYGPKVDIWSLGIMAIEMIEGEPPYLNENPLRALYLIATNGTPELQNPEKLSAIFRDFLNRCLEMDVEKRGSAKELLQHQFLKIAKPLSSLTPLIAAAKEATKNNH
Serine/threonine-protein kinase PAK 6 (Homo sapiens), sequence (Q9NQU5 whole entry, looked up): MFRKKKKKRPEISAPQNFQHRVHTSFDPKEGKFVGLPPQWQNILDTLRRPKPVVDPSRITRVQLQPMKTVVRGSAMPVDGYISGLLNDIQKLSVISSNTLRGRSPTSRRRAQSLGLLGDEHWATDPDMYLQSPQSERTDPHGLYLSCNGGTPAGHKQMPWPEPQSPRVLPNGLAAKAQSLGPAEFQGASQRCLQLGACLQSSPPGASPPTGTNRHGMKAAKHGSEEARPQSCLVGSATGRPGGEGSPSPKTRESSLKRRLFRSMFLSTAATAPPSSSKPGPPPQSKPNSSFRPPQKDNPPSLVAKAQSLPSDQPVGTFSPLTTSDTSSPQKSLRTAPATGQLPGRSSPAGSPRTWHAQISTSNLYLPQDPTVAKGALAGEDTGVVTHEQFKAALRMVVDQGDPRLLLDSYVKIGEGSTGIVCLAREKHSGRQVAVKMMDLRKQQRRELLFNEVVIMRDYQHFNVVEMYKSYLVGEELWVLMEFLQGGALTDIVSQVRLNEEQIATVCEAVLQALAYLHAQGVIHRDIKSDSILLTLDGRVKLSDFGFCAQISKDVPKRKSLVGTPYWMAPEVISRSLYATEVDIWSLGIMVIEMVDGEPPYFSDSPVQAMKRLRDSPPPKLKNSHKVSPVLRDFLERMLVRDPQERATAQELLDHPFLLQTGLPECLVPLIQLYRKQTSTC

For `CNC(=O)c1ncccc1Nc1nc(Nc2cc3c(cc2OC)CCCN3C(=O)CN(C)C)nc2[nH]ccc12`, the inhibition was -5.28% in test [1]; 7.85% in test [2]; 7.25% in [3]; 0.92% in [4]; 1.69% in test [5]; 4.29% in test [6]. In addition, the inhibition in test [7] was 5.27%; in [8], 5.25%; in test [9] it was -0.15%; in test [10], 11.4%; in test [11], 3.38%; in [12], 2.91%. The inhibition in [13] came out at 2.97%; in [14], 2.6%; in test [15] it was 2.23%; in test [16], 1.84%; in test [17] it was 0.31%; in test [18], 3.06%. Moreover, the inhibition in test [19] came out at 3.95%; in test [20], 3.72%.

With `CS(=O)(=O)CCNCc1ccoc1-c1ccc2ncnc(Nc3ccc(OCc4ccccc4)cc3)c2c1`, the inhibition in test [1] was -0.88%; in test [2], -2.84%; in test [3], -0.82%; in test [4], -0.75%; in test [5] it was -2.34%; in test [6] it was -3.57%. The inhibition in [7] is -0.05%; in test [8], -0.34%; in test [9], 3.51%; in test [10], -5.6%; in test [11] it was -2.12%; in test [12], -3.3%. Besides, the inhibition in test [13] is 0.24%; in test [14], 0.81%; in test [15], -0.01%; in test [16] it was 0.87%; in test [17], -0.25%; in test [18], 1.54%. For the same compound, the figures for the inhibition in [19] and in test [20] were 1.56% and 1.58%, respectively.

Take `OCCCNc1nccc(-c2c(-c3ccc(F)cc3)nn3cc(C(F)(F)F)ccc23)n1`: the inhibition was -0.53% in test [1]; 6.37% in test [2]; 5.57% in test [3]; 2.56% in [4]; 2.03% in test [5]; 2.17% in test [6]. Moreover, the inhibition was 3.68% in test [7]; -4.85% in [8]; -5.58% in test [9]; 8.72% in test [10]; -2.02% in [11]; 3.05% in test [12]. Besides, the inhibition in test [13] amounted to 3.11%; in [14], 3.42%; in test [15], 3.33%; in [16], 2.71%; in test [17], 3%; in [18], 4.61%. For the same compound, the inhibition was determined as 3.52% in [19] and 1.5% in [20].

Turning to `N#Cc1ccc2c(-c3ccnc(NC4CC4)n3)c(-c3ccc(F)cc3)nn2c1`, the inhibition in test [1] was -1.31%; in [2] it was -1.35%; in test [3], 7.43%; in test [4], 0.74%; in [5], 0.16%; in [6], 1.37%. In addition, the inhibition was 2.53% in test [7]; 1.73% in test [8]; 3.22% in test [9]; -5.39% in test [10]; -2.35% in test [11]; -0.39% in [12]. For the same compound, the inhibition was 0.55% in test [13]; -0.57% in [14]; 3.93% in [15]; -0.71% in test [16]; 3.61% in test [17]; 0.81% in test [18]. Besides, the results for the inhibition in test [19] and in test [20] were 4.72% and -0.18%, respectively.

In the case of `Fc1ccc(Nc2nccc(-c3c(-c4ccc(C(F)(F)F)cc4)nn4ncccc34)n2)cc1F`, the inhibition in test [1] was -0.83%; in test [2], 4.75%; in test [3] it was 4.66%; in [4] it was 1.92%; in test [5] it was 2.47%; in [6], 3.13%. In addition, the inhibition is 3.25% in test [7]; -0.66% in test [8]; -1.33% in [9]; 0.92% in [10]; 1.02% in test [11]; 0.93% in test [12]. Moreover, the inhibition in test [13] was determined as 3.19%; in test [14], 3.64%; in test [15], 1.04%; in test [16], 2.73%; in [17], 2.45%; in test [18], 3.28%. Besides, the inhibition in [19] was -0.3%; in test [20], 3.85%.

`Cc1ccc(-c2cc3c(NC(=O)C4CC4)ncnc3o2)cc1`: the inhibition in [1] is -2.53%; in test [2] it was 3.85%; in [3], 5.51%; in [4], 1.95%; in [5], 1.97%; in test [6], 3.79%. For the same compound, the inhibition was 4.95% in [7]; 4.59% in [8]; -3.05% in test [9]; 4.74% in test [10]; 1.82% in [11]; 5.52% in test [12]. In addition, the inhibition was 18.3% in test [13]; 5.91% in test [14]; 24.2% in test [15]; 3.97% in [16]; 22.8% in test [17]; 6.11% in [18]. Also, the inhibition in test [19] was determined as 23.7%; in [20], 4.71%.

As to `CC1=C(C(=O)Nc2ccc3[nH]nc(C)c3c2)C(c2ccc(C(F)(F)F)cc2)CC(=O)N1` (stereo not given), the inhibition in [1] is -2.31%; in test [2], 4.1%; in test [3], 3.72%; in test [4], 1.78%; in [5], 1.55%; in test [6], 2.35%. The inhibition in [7] was 2.95%; in test [8] it was 10.3%; in [9], -2.13%; in test [10], -0.15%; in [11], 6.01%; in test [12] it was 2.57%. Also, the inhibition stood at 3.48% in test [13]; 4.06% in test [14]; 4.03% in test [15]; 1.49% in test [16]; 4.65% in test [17]; 4.49% in test [18]. Besides, the inhibition in [19] came to 3.3%; in [20] it was 3.82%.

For orientation: inhibition means the change of the read-out against control, counted positive when it falls.

These data come from ChEMBL document CHEMBL1961873, “Compounds: GSK PKIS; Assays: Nanosyn kinase panel” (2012).
